Screening results from PubChem BioAssay.
ADAM17 inh – ADAM17 inhibitors, primary screen, biochemical, QFRET; Disintegrin and metalloproteinase domain-containing protein 17 (Homo sapiens), P78536; recombinant ADAM17, EDANS/DABCYL FRET peptide cleavage; inhibition, % at 6.95 µM; actives 0.83% (n = 370,000); AID 720648, 2013;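 active means inhibition above the mean of compounds lying between control limits plus 3 SD, set per campaign, cut at about 8.5% in these data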
Target sequence (P78536 215-824 limits assumed): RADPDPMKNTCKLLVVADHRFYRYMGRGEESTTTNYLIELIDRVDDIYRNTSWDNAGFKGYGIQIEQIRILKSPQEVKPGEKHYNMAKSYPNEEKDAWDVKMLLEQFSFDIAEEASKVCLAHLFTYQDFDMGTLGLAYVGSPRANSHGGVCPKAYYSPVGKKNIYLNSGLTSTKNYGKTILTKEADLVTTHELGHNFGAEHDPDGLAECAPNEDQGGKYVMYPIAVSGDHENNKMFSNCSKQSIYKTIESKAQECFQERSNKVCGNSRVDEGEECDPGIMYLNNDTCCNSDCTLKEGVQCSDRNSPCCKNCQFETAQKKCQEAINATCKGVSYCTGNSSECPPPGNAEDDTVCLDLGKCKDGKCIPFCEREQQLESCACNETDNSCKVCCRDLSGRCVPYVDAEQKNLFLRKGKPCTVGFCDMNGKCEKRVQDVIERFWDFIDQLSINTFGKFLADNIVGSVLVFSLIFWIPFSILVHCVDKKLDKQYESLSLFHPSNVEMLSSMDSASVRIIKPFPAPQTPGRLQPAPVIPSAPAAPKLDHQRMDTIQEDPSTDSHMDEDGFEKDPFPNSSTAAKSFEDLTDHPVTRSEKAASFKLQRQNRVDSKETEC
MPTP inh – mitochondrial permeability transition pore inhibitors, primary screen, biochemical, isolated mouse mitochondria, absorbance; Ca2+ swelling absorbance, 30 min; inhibition, % at 10 µM; actives 1.4% (n = 360,000);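 active means inhibition of 50% or more, scaled per plate between neutral and stimulator controls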
Pemphigus Ab inh – inhibitors of pemphigus antibody binding to DSG3, primary screen, biochemical, bead-based, flow cytometry, scFv-GFP. binding (percent of control), % at 10 µM. Desmoglein-3 (Homo sapiens), P32926. DSG3-coupled beads, scFv-anti-DSG3-GFP binding; active compounds read low. actives 0.48% (n = 310,000);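 active means binding more than 3 SD below its plate's average and above zero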;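 further: hits lower antibody fragment binding to DSG3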
ADAM10 inh – human ADAM10 inhibitors, primary screen, biochemical, QFRET, HTS | Disintegrin and metalloproteinase domain-containing protein 10 (Homo sapiens), O14672 | recombinant ADAM10, EDANS/DABCYL FRET peptide cleavage, 3 h | inhibition, % at 7 µM | actives 0.62% (n = 370,000) | AID 720582, 2013;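 active means inhibition above a per-campaign cutoff equal to the mean of compounds falling between control-based bounds plus 3 SD, cut at about 20% in these data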
rCAG RNA binder – binders of r(CAG) RNA repeats, primary screen, biochemical, fluorescence; r(CAG) RNA repeat, TO-PRO-1 dye displacement fluorescence; inhibition, % at 3 µM; actives 1.3% (n = 370,000); AID 651821, 2012;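 active means inhibition above the plate cutoff, the mean of all test compounds on that plate plus 3 SD, cut at about 35% in these data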;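 further: higher means more dye released from RNA so lower well fluorescence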
proKLK7 act – proKLK7 zymogen activators, primary screen, biochemical, fluorescence intensity | actives 0.9% (n = 370,000) | activation, % at 7 µM | AID 652039, 2013 | purified proKLK7, EDANS-DABCYL substrate fluorescence; 100% is mature enzyme control, 0% vehicle;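 active means activation above the mean of all tested compounds plus 3 SD, computed per campaign excluding outliers beyond control limits, cut at about 13% in these data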
rCAG binder conf – small molecules binding CAG repeat RNA – biochemical, fluorescence, confirmation; AID 652065, 2013; r(CAG) RNA repeat, TO-PRO-1 dye displacement fluorescence; inhibition, % at 3 µM; actives 70% (n = 4,300); shares compounds with rCAG RNA binder;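 active means inhibition above a per-plate cutoff, the mean inhibition of sample wells plus 3 SD, cut at about 35% in these data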;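 further: loss of TO-PRO-1 fluorescence as compound displaces dye from 1x1 AA loop RNA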
dCAG dye counter – displacement of TO-PRO-1 from CAG DNA duplex, counter-screen for rCAG RNA repeat binder project, biochemical, fluorescence, TO-PRO-1 dye, d(CAG) DNA oligo. shares compounds with rCAG RNA binder. d(CAG) DNA oligo TO-PRO-1 dye displacement. inhibition, % at 3 µM. actives 94% (n = 4,300). AID 652068, 2013;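 active means inhibition above its plate's cutoff, the mean test-well inhibition plus 3 SD, cut at about 4.8% in these data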;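 further: hits displace the dye from DNA and so lower well fluorescence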
DNA CAG DR – inhibitors of DNA CAG/GTC TO-PRO-1 complex, dose response, counter-screen for rCAG RNA repeat binder project, biochemical, fluorescence, TO-PRO-1 dye; IC50, µM; actives 20% (n = 250); shares compounds with rCAG RNA binder; AID 686960, 2013; DNA CAG/GTC duplex TO-PRO-1 dye displacement fluorescence; in the data active means IC50 below about 10 µM
Of the large screens only hits and unclear results are named; the others gave an inactive call (follow-up assays come after a bar, where shown). The list is not random: actives were taken first. Their share in the collection is about 4.7%.

N#C/C(C(=O)Nc1ccc(Cl)cc1)=C(/S)Nc1ccccc1	Pemphigus Ab inh 74, rCAG RNA binder 56 | rCAG binder conf 71 | dCAG dye counter 24 | DNA CAG DR inactive
CCN(CC)c1ccc(C=Nn2c(-c3ccc(F)cc3)n[nH]c2=S)c(O)c1	rCAG RNA binder 64 (no result: MPTP inh, Pemphigus Ab inh) | rCAG binder conf 52 | dCAG dye counter 16
COc1cc(/C=C2\SC(=O)N(c3ccccc3Cl)C2=O)cc([N+](=O)[O-])c1O	rCAG RNA binder 55 | rCAG binder conf 58 | dCAG dye counter 18
CCN(CC)C(=O)CC[C@@H]1CC[C@]2(CCCN(C(=O)c3ccccc3)C2)O1	none (no result: MPTP inh, Pemphigus Ab inh)
CS(=O)(=O)c1sc2nc(-c3cccs3)cc(-c3ccccc3)c2c1N	rCAG RNA binder 65 | rCAG binder conf 70 | dCAG dye counter 36
O=C(O)CC/C(=N\Nc1ccc(S(=O)(=O)N2CCCC2)cc1[N+](=O)[O-])c1cccs1	rCAG RNA binder 71.5 | rCAG binder conf 59.8 | dCAG dye counter 22.1
COc1cc([C@@H]2CC=C(C(=O)O)[C@H](c3ccc(Cl)cc3)N2S(=O)(=O)c2ccc(C)cc2)cc(OC)c1OC	rCAG RNA binder 35.3 | rCAG binder conf inactive | dCAG dye counter 7.6
COc1ccc(N=C2S/C(=C\c3ccc(N4CCOCC4)o3)C(=O)N2CCc2c[nH]c3ccccc23)cc1	none (no result: ADAM17 inh, ADAM10 inh, rCAG RNA binder, proKLK7 act)
CS(=O)(=O)C1=NSC2=NC(=O)/C(=C\c3ccc(OC(=O)c4ccco4)c(Br)c3)C(=N)N21	rCAG RNA binder 40 | rCAG binder conf 83 | dCAG dye counter 53
Oc1cccc(CN2CCOCC2)c1O	rCAG RNA binder 41 | rCAG binder conf inactive | dCAG dye counter inactive
COc1ccccc1C(=O)N1CCN(C(=O)[C@@H](Cc2ccccc2)NC(=O)[C@H]2O[C@@H](n3ccc(N)nc3=O)[C@H](O)[C@@H]2O)CC1	none (no result: MPTP inh, Pemphigus Ab inh)
COc1ccc(OC)c(/C=N/NC(=O)c2cc(-c3ccc(C)o3)nc3ccccc23)c1	rCAG RNA binder 45 | rCAG binder conf inactive | dCAG dye counter 13
O=C1c2ccccc2NC(c2cc(Cl)cc(Cl)c2O)N1CCc1ccccn1 (centres undefined)	none (no result: MPTP inh, Pemphigus Ab inh)
Cc1cc(N2C(=O)C(O)=C(C(=O)c3cc4ccccc4o3)C2c2cccc(Cl)c2)no1 (centres undefined)	rCAG RNA binder 60 | rCAG binder conf 71 | dCAG dye counter 32 | DNA CAG DR 5.7
Cc1ccc(S(=O)(=O)N2CC(C(=O)O)=CC[C@H]2c2ccc(Cl)cc2)cc1	rCAG RNA binder 37.2 | rCAG binder conf inactive | dCAG dye counter inactive
N#Cc1ccc(Cn2ccc3ccc(-c4ccc5ccn(C(=O)C6CC6)c5c4)cc32)cc1	none (no result: MPTP inh, Pemphigus Ab inh)
O=C(O)C1=CC[C@@H](c2ccc(Cl)cc2)N(S(=O)(=O)c2ccc(Cl)cc2)[C@H]1c1ccc(F)cc1	rCAG RNA binder 70.1 | rCAG binder conf 67.7 | dCAG dye counter 30.0
CC(C)CN1C(=O)[C@@]2(CC(=O)N(C)C2c2ccccc2)c2cc(-n3cc(-c4ccccc4)nn3)ccc21 (some centres undefined)	none (no result: MPTP inh, Pemphigus Ab inh)
COCCN(C(=O)C1CCC1)c1c(N)n(CC(C)C)c(=O)[nH]c1=O	none (no result: Pemphigus Ab inh)
C[C@H](CO)N1C[C@H](C)[C@H](CN(C)Cc2ccc(C(=O)O)cc2)OCc2ccccc2-c2c(n(C)c3ccccc23)C1=O	rCAG RNA binder 47.6 (no result: Pemphigus Ab inh) | rCAG binder conf 49.5 | dCAG dye counter 13.9
Cc1ccc(-c2cc(C(=O)Nc3ccc(S(=O)(=O)Nc4nccs4)cc3)c3ccccc3n2)c(C)c1	ADAM17 inh 20.2, ADAM10 inh 40.4, rCAG RNA binder 68.3 | rCAG binder conf 70.6 | dCAG dye counter 30.4 | DNA CAG DR inactive
O=C(c1cccc(NS(=O)(=O)c2ccccc2)c1)N1CCCCC1	none
CC(C)Cn1c(SCC(N)=O)nnc1-c1cccc(S(=O)(=O)N2CCOCC2)c1	none
O=C(O)c1[nH]c2ccc(Cl)cc2c1CC(=O)N1CCN(c2ccccc2)CC1	rCAG RNA binder 41 | rCAG binder conf 42 | dCAG dye counter 12
COc1ccc(NC(=S)Nc2cccc(Cl)c2Cl)cc1OC	none
CN(Cc1ccccc1)C(=O)c1[nH]cnc1C(=O)NCc1ccc(CNC(=O)OC(C)(C)C)cc1	none
CSc1ccc(C(=O)NCC2CCN(C(=O)C(=O)c3cc4ccccc4o3)CC2)cc1	none (no result: MPTP inh, Pemphigus Ab inh)
C=CCNc1nc2ccccc2nc1NS(=O)(=O)c1ccc(Br)cc1	rCAG RNA binder 48.8 | rCAG binder conf 41.8 | dCAG dye counter 9.8
Cc1c(C(N)=O)cc([N+](=O)[O-])cc1[N+](=O)[O-]	none
Cc1ccc(S(=O)(=O)N2[C@@H](c3ccccc3F)C(C(=O)O)=CC[C@H]2c2ccc(C(C)C)cc2)cc1	rCAG RNA binder 77 | rCAG binder conf 81 | dCAG dye counter 47
CCCOc1cccc(C2C(C(=O)c3ccc(C)o3)=C(O)C(=O)N2c2nc(C)c(C(C)=O)s2)c1 (centres undefined)	rCAG RNA binder 36 | rCAG binder conf 57 | dCAG dye counter 18 | DNA CAG DR inactive
Cc1ccc(COC(=O)c2cccc(S(=O)(=O)N3CCCCCC3)c2)cc1	none
CCCN(CC1CC1)C(=O)CSc1nnc(-c2ccncc2)n1-c1ccc(OC)cc1	none (no result: MPTP inh, Pemphigus Ab inh)
CCOC(=O)C1CCN(C(=O)c2ccc(S(=O)(=O)Nc3ccccc3Cl)cc2)CC1	none
CCOC(=O)c1sc2nc(-c3ccco3)c3c(c2c1N)CC(C)(C)OC3	rCAG RNA binder 51 | rCAG binder conf 35 | dCAG dye counter 14
COc1cc(/C=C2/C(=O)NN(c3ccc(Cl)c(Cl)c3)C2=O)cc([N+](=O)[O-])c1O	rCAG RNA binder 99 | rCAG binder conf 66 | dCAG dye counter 23
O=C(Nc1ccc(OC(=O)c2ccco2)cc1)c1ccco1	none (no result: Pemphigus Ab inh)
